Assay [1] deals with Thyrotropin receptor (Homo sapiens) (UniProt P16473). The assay can be described thus: qHTS assay to identify small molecule antagonists of the thyroid stimulating hormone receptor (TSHR) signaling pathway (AID 1259385; calls by dose curve; also: nearly all actives have a fitted effect of over 20% in size). The method in brief: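 TSHR-HEK293 cells were plated and held 18 h at 37C/5% CO2, then given compound plus Ro20-1724 and stimulated with TSH at 1.5 ng/mL final. After 30 min at room temperature, cAMP was detected with cAMP-d2/anti-cAMP-cryptate (1 h) by fluorescence.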
Sequence of Thyrotropin receptor (Homo sapiens) (P16473 whole entry, looked up): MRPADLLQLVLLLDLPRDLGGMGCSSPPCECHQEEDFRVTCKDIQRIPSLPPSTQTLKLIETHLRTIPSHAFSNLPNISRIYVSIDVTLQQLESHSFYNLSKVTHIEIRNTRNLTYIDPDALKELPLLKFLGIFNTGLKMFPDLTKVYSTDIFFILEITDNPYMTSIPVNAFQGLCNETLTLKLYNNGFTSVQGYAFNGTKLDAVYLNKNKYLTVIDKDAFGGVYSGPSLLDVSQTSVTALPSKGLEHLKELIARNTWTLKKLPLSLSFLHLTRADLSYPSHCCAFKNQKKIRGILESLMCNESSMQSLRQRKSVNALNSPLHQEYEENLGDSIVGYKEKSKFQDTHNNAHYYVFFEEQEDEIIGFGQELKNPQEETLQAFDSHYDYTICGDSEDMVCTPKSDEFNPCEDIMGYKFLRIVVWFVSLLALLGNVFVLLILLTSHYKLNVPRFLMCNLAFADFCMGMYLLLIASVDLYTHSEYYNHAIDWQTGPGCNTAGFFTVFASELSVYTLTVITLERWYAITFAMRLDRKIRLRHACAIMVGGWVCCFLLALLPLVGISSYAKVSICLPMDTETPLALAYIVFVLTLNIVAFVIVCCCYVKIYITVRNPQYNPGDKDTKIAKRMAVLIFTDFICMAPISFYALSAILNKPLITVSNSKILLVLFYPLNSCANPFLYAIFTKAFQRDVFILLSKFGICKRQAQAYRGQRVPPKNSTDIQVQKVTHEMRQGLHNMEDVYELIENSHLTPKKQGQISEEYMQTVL

Assay [2] is described as follows: qHTS assay to identify small molecule agonists of the estrogen receptor alpha (ER-alpha) signaling pathway in the presence of an antagonist - cell viability counter screen (AID 1259386).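 Also: series mostly up to about 92 µM; cells exposed to compounds for 22 h at 37 °C before the viability read; nearly all actives have a fitted effect of over 30% in size.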 The essentials: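 VM7Luc4E2, stripped-serum pre-culture 5 d; 24hr plating; +ICI-182,780 10.0nM final; cpds 15 conc, 22hr, 37C/5% CO2; CellTiter-Fluor added at 21hr, fluorescence 1hr later.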
In general terms: Quantitative high-throughput screening tests each substance at several concentrations.

For assay [3], the target named is Progesterone receptor (Homo sapiens) (UniProt P06401). The assay can be described thus: qHTS assay to identify small molecule agonists of the progesterone receptor (PR) signaling pathway (AID 1346784; calls by dose curve; also: nearly all actives have a fitted effect of over 30% in size). The essentials: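 Agonist mode, quantitative HTS format in a HEK 293T line expressing a UAS-controlled beta-lactamase reporter; 16 hr compound exposure at 37C in 2% charcoal-stripped FBS, then LiveBLAzer B/G FRET fluorescence.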
Sequence of Progesterone receptor (Homo sapiens) (P06401 whole entry, looked up): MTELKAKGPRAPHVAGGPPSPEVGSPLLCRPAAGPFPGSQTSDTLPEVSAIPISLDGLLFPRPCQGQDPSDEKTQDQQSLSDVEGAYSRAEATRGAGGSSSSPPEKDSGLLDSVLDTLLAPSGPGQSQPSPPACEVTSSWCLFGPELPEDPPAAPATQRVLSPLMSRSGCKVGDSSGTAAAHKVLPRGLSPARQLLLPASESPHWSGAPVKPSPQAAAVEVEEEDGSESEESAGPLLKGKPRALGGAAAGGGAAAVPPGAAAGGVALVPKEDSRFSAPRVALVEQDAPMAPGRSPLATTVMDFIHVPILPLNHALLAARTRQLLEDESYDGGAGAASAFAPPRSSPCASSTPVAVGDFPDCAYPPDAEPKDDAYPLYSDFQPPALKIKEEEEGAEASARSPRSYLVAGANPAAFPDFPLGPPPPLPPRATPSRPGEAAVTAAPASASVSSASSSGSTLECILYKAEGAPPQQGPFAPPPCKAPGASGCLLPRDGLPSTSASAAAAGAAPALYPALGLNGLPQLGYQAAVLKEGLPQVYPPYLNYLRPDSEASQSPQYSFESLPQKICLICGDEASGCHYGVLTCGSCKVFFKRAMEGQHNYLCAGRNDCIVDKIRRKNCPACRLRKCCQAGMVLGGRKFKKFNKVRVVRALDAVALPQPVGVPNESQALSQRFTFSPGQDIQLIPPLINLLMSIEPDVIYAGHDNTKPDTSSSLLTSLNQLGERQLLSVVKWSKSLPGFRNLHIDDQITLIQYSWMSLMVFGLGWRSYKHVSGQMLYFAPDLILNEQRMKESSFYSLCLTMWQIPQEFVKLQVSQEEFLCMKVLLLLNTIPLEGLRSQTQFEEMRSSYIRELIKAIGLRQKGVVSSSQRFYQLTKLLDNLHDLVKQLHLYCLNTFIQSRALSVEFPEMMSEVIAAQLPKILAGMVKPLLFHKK

Assay [4] can be described thus: qHTS assay to identify small molecule agonists of the progesterone receptor (PR) signaling pathway - cell viability counter screen (AID 1346799; calls by dose curve; also: nearly all actives have a fitted effect of over 45% in size). The essentials:
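Counter screen for cytotoxicity: compound-treated PR-UAS-bla HEK293T cells (16 hr, 37C, 5% CO2) were assayed with CellTiter-Glo, luminescence measured after 30 min at room temperature.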

The nature of assay [5]: qHTS assay to identify small molecule antagonists of the TGF-beta/Smad signaling pathway - cell viability counter screen (AID 1346824). Also: nearly all actives have a fitted effect of over 50% in size. The method in brief:
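SBE-bla HEK 293T cells were plated overnight at 37 C, then given compounds in DMSO plus TGF-beta1 (added as 0.25 ng/mL solution) for 5 hr. After the bla read, CellTiter-Glo was added to the same wells and luminescence read after 30 min at room temperature.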

Assay [6] is described as follows: qHTS assay to identify small molecule agonists of the TGF-beta/Smad signaling pathway - cell viability counter screen (AID 1346829). Also: top concentration of the series differs between compounds; nearly all actives have a fitted effect of over 45% in size. The method in brief:
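Tox21 qHTS format: SBE-bla HEK 293T cells treated with DMSO-dissolved compounds for 5 hr; CellTiter-Glo luminescence after 30 min at room temperature.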

A short description of assay [7]: qHTS assay to identify small molecule agonists of the TGF-beta/Smad signaling pathway (AID 1346859; active = well fitted activation curve with a large enough effect in the signal ratio in the repeat runs, not every such curve was filed as active; the % refers to the signal ratio; also: series mostly up to about 77 µM). The method in brief:
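Smad-responsive beta-lactamase reporter cells (HEK 293T) received compounds from DMSO stocks after overnight attachment, were incubated 5 hr, then treated 2 hr with FRET substrate before dual-emission fluorescence measurement (405 nm excitation).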

The nature of assay [8]: Human pregnane X receptor (PXR) small molecule agonists, qHTS cell viability counter screen (AID 1346977). Also: nearly all actives have a fitted effect of over 50% in size. The essentials:
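Measures live-cell protease fluorescence (CellTiter-Fluor) in PXR-Luc HepG2 cells treated 24hr with compounds at 37C. Cells had 5hr to attach before pin transfer of DMSO solutions.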

Assay [9] is described as follows: Caspase-3/7 induction in HepG2 cells by small molecules, qHTS assay (AID 1346978). Also: nearly all actives have a fitted effect of over 15% in size. The method in brief:
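Wild-type HepG2 cells (2,000/well) were settled 5 h at 37 C, 5% CO2, then exposed to compounds in DMSO for 17 h. Caspase-3/7 activity was read by luminescence 30 min after adding Caspase-Glo 3/7 reagent at room temperature.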

The nature of assay [10]: Caspase-3/7 induction in CHO-K1 cells by small molecules, qHTS assay (AID 1346980). Also: nearly all actives have a fitted effect of over 15% in size. The method in brief:
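Wild-type cells were seeded at 1,500 per well and settled 5 hr at 37 C, 5% CO2, then exposed to DMSO-dissolved compounds for 17 hr. Caspase-Glo 3/7 reagent was added, and luminescence was read after 30min at room temperature.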

Assay [11] addresses Nuclear receptor subfamily 1 group I member 2 (Rattus norvegicus) (UniProt Q9R1A7). The assay can be described thus: Rat pregnane X receptor (rPXR) activation by small molecules, qHTS assay (AID 1346983). Also: nearly all actives have a fitted effect of over 20% in size. The settings on record: rPXR luciferase reporter cells, One-Glo luminescence, 24 h; max activation: stronger effect = higher value. The method in brief:
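Cell-based rPXR luciferase reporter assay, 2,000 cells per well, rested 5hr at 37 C before compound addition in DMSO, then 24 hr at 37 C. One-Glo reagent was added and luminescence read after 30 min at room temperature.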

Assay [12] deals with Nuclear receptor subfamily 1 group I member 2 (Homo sapiens) (UniProt O75469). The assay can be described thus: CYP3A4 induction through human pregnane X receptor (PXR) by small molecules, qHTS assay (AID 1346984). Also: nearly all actives have a fitted effect of over 40% in size. The method in brief: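 Luminescence readout: luciferase signal after One-Glo (30 min, room temperature), following 3 h at 37C with 3uM final Luciferin-IPA P450 substrate. Cells were DPX-2 (HepG2, PXR/CYP3A4-luc co-transfected) dosed for 24 h.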
Sequence of Nuclear receptor subfamily 1 group I member 2 (Homo sapiens) (O75469 whole entry, looked up): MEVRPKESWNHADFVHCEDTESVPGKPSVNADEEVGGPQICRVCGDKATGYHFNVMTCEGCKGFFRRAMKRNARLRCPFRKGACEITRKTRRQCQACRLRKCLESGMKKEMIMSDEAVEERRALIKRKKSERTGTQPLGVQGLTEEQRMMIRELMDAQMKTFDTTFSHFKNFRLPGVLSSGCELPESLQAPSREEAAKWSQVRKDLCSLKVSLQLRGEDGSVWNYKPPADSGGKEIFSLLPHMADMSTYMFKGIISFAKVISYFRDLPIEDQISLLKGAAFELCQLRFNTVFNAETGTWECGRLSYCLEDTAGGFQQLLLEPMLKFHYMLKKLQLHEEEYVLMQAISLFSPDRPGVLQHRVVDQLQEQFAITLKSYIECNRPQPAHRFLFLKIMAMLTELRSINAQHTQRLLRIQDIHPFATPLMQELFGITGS

Assay [13] has the same target. The assay can be described thus: Human pregnane X receptor (PXR) activation by small molecules, qHTS assay (AID 1346985). Also: nearly all actives have a fitted effect of over 40% in size. The essentials:
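DPX-2 cells (HepG2 co-transfected with a PXR response element and a CYP3A4-promoter luciferase construct) were seeded at 2,000 per well, rested 5 hr at 37C, then exposed to DMSO-dissolved compounds for 24 hr. Activation was read as luciferase luminescence.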

For assay [14], the target named is Thyrotropin-releasing hormone receptor (Homo sapiens) (UniProt P34981). The assay can be described thus: qHTS assay to identify small molecule agonists of the thyrotropin-releasing hormone receptor (TRHR) signaling pathway (AID 1346891; calls by dose curve;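 also: HEK293 cells expressing TRHR with calcium dye readout; series mostly up to about 58 µM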). The essentials: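 Agonist-mode calcium mobilisation screen: TRHR-transfected HEK293 cells cultured overnight (18 h), dye-loaded for 2 h at 37 °C, exposed to compounds, and monitored by fluorescence for 3 min.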
Sequence of Thyrotropin-releasing hormone receptor (Homo sapiens) (P34981 whole entry, looked up): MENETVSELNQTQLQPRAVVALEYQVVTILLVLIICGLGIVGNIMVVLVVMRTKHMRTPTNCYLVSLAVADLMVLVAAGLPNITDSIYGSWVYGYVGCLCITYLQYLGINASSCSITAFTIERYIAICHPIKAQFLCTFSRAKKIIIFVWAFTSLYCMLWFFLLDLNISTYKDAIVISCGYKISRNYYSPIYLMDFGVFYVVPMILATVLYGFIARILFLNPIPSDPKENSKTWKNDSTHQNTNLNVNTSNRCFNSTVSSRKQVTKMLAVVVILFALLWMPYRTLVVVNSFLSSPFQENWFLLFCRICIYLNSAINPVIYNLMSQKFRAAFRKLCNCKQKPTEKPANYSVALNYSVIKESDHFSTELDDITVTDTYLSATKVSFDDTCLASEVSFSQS

The nature of assay [15]: Caspase-3/7 induction in CHO-K1 cells by small molecules, qHTS cell viability counter screen (AID 1346979). Also: nearly all actives have a fitted effect of over 35% in size. Also: potency is read from the fitted curve at half-maximal effect. The essentials: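 In the same wells as the caspase read, viability of compound-treated wild-type CHO-K1 cells was assessed using CellTiter-Fluor, added after 16hr at 37C and measured by fluorescence following 1hr further incubation.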
A short description of assay [16]: Caspase-3/7 induction in HepG2 cells by small molecules, qHTS cell viability counter screen (AID 1346981). Also: series mostly up to about 92 µM; nearly all actives have a fitted effect of over 30% in size. The essentials: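 HepG2, WT, 2,000 cells/well; 5 hr pre-incubation 37 C/5% CO2; compound pin-transferred from DMSO; 16 hr exposure; CellTiter-Fluor, 1 hr; fluorescence read.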
Assay [17] addresses Nuclear receptor subfamily 1 group I member 2 (Homo sapiens) (UniProt O75469). The assay can be described thus: Human pregnane X receptor (PXR) small molecule agonists, qHTS assay (AID 1346982). Also: nearly all actives have a fitted effect of over 35% in size. Also: potency is read from the fitted curve at half-maximal effect. The method in brief: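 Luciferase signal from ONE-Glo (30 min, room temperature) measured activation of hPXR-driven CYP3A4 reporter expression in PXR-Luc HepG2 cells treated with compounds for 24 hr at 37 C.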

Assay [18] has as its target Progesterone receptor (Homo sapiens) (UniProt P06401). The assay can be described thus: qHTS assay to identify small molecule antagonists of the progesterone receptor (PR) signaling pathway (AID 1346795; active = well fitted inhibition curve with a large enough effect in the signal ratio in the repeat runs, not every such curve was filed as active; the % refers to the signal ratio; also: potency is read from the fitted curve at half-maximal effect). The method in brief:
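HEK293T PR-UAS-bla reporter cells in charcoal-stripped serum (2%) received compound after a 6 hr settling period, followed by R5020 agonist at 1 nM final; 16 hr incubation preceded the FRET substrate step and fluorescence measurement.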

Assay [19] is described as follows: qHTS assay to identify small molecule antagonists of the progesterone receptor (PR) signaling pathway - cell viability counter screen (AID 1346798). Also: series mostly up to about 92 µM; nearly all actives have a fitted effect of over 50% in size. The essentials: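 Same-well multiplex: after 16 hr at 37C with compound and R5020 stimulation, HEK293T cells carrying a UAS-bla reporter received LiveBLAzer substrate (2 hr RT), then CellTiter-Glo (30 min RT) for luminescent viability.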

Assay [20] addresses Thyrotropin-releasing hormone receptor (Homo sapiens) (UniProt P34981). The assay can be described thus: qHTS assay to identify small molecule antagonists of the thyrotropin-releasing hormone receptor (TRHR) signaling pathway (AID 1346877; active = well fitted inhibition curve with a large enough effect in the repeat runs, not every such curve was filed as active; also: series mostly up to about 51 µM). The essentials: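 Intracellular calcium fluorescence, read kinetically every second over 3 min, reports TRH-evoked signalling in HEK293 cells carrying TRHR. Test compounds were added 5 min ahead of a 1 nM TRH challenge.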

Several values for one entry are separate records, joined by “and”; a condition that tells them apart may be missing. Equal entries are not always repeated. Unmarked numbers belong to inactive results. Inconclusive results are not listed. Activity calls are given as the source filed them. Unless noted, calls follow the shape of the dose curve; as a rule, active = well fitted curve in the direction sought with a large enough effect in the repeat runs; inconclusive = weak or mixed curves; inactive = no such curve, though single readings can be large; an effect the other way counts as inactive or inconclusive.
% is scaled to controls: 0 for no effect and ±100 for the full control effect.

Sequence of Nuclear receptor subfamily 1 group I member 2 (Rattus norvegicus) (Q9R1A7 whole entry, looked up): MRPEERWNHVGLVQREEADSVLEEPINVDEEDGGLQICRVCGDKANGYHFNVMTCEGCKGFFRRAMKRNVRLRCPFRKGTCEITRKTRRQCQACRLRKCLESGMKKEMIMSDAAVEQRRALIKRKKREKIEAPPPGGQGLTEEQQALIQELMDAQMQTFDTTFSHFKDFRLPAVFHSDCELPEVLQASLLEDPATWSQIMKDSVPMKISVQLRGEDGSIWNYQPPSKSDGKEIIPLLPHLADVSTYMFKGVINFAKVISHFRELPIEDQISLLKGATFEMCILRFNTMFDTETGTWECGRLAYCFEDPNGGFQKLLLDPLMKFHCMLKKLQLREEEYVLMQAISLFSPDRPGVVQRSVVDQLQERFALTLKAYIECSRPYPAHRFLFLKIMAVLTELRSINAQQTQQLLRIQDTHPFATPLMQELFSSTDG

`O=C1c2ccccc2C(=O)C1C(=O)C(c1ccccc1)c1ccccc1`: the Potency result in [1], in [2], in [3], in assay [4], in assay [5] and in [6] was “inactive” throughout. The Potency entry in assay [8], in assay [9], in assay [10], in [12] and in assay [13] was “inactive” each time. The result in assay [7] was inactive. Further, the max activation in assay [11] was -0.238%.

Turning to `C=CC(C)=O`, the Potency result in assay [1], in assay [2], in assay [3], in [4], in assay [5] and in assay [6] was “inactive” each time. In addition, the Potency entry in assay [14], in [8], in assay [9], in assay [15], in assay [10] and in assay [16] was “inactive” each time. The Potency result in assay [17] is “inactive”. Besides, in assay [7], the call was inactive.

As to `CCCCC(CC)COP(=O)(Oc1ccccc1)Oc1ccccc1` (configuration not stated), the Potency result in [1], in assay [2], in assay [3], in assay [4], in [5] and in [6] was “inactive” in each case. Moreover, the Potency entry in assay [8], in assay [9], in [15], in assay [10] and in [16] was “inactive” in each case. In addition, the compound was called inactive in [7]. Further, the Potency in [17] was 7.7 µM (active).

As to `CCOP(=O)(OCC)Oc1ccc([N+](=O)[O-])cc1`, the Potency entry in assay [1], in [2], in assay [19], in [4], in assay [5] and in [8] was “inactive” throughout. Besides, the Potency result in assay [9], in [15], in [10] and in [16] was “inactive” in each case. Besides, the Potency in assay [18] is 17.4 µM (active) and 17.2 µM (active). Moreover, the compound was called inactive in assay [7].

Take `O=C1C(=O)c2cccc3cccc1c23`: the Potency entry in [1], in assay [2], in assay [3], in assay [19], in assay [4] and in assay [5] was “inactive” each time. For the same compound, the Potency result in [20], in [14], in assay [8], in assay [10] and in [16] was “inactive” throughout. Moreover, in assay [7], the compound was called inactive. Further, the Potency in [15] was 21.7 µM (active); in [17], 54.4 µM (active).

As for `CO[C@@H]1[C@H](OC(=O)NC(=O)CCl)CC[C@]2(CO2)[C@H]1[C@@]1(C)O[C@@H]1CC=C(C)C`, the activity change, negative = inhibition in assay [1] is 0.358% [at 19 µM]; in assay [18], 6.82% [at 18.9 µM]. In addition, the activity change, negative = cytotoxicity in assay [2] was -1.81% [at 19 µM]; in [19] it was -12.2% [at 18.9 µM]; in assay [4], -29% [at 19 µM]; in [6], 8.28% [at 15.8 µM]; in assay [8] it was 1.62% [at 19 µM]; in assay [16], -0.84% [at 19 µM]. Besides, the viability change, negative = cytotoxic in [5] was 3.4% [at 15.8 µM]. The activation in assay [7] is 3.24% [at 15.8 µM]. Further, the activity, negative = inhibition in assay [20] was 4.68% [at 10.5 µM]. Further, the caspase activation in [9] was 1.54% [at 19 µM]. Also, the caspase-3/7 activation in [10] was 1.61% [at 19 µM].

As for `BrCCCCBr`, the Potency entry in [1], in assay [2], in [19], in [4], in assay [6] and in assay [20] was “inactive” throughout. The Potency result in assay [14], in assay [8], in assay [9], in assay [15], in assay [10] and in [16] was “inactive” each time. Also, in assay [17], the Potency entry was “inactive”. In addition, the result in [7] was inactive.

As for `Cc1c(F)c(F)c(COC(=O)C2C(/C=C(\Cl)C(F)(F)F)C2(C)C)c(F)c1F` (configuration not stated), the Potency result in assay [1], in [2], in assay [3], in assay [19], in [4] and in [6] was “inactive” in each case. In addition, the Potency result in assay [20], in assay [14], in assay [8], in assay [9], in assay [15] and in assay [10] was “inactive” in each case. Besides, in assay [16], the Potency result was “inactive”. For the same compound, the compound was classed as inactive in [7].
